“And” between values parts separate entries of the source, which are not always exact repeats. Equal values may be shown once. The source made the active and inactive calls.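 How the source made its calls, unless noted: active means inhibition at or above 50% relative to wild type and mutant plate controls; inactive means inhibition below 50%.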
Tests used:
[1] = inhibitors of TNFa-induced NFkB p65 translocation, primary screen, imaging, HUVEC, MLSMR starter and 10KST1 sets (AID 438;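 active means inhibition above 20% together with a positive visual image hit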;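 further: compound added about 3h40 before a 20 min TNFalpha stimulation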;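 on inhibition: signal is the nuclear over cytoplasmic p65 intensity ratio per well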); settings: HUVEC TNFa-induced p65 nuclear translocation; cell count: measured here: nuclei count (cytotoxicity indicator), at 2.08 µM unless noted; inhibition: at 2 µM, stronger effect = higher value unless noted
[2] = reduction of polyQ htt aggregates in cells – imaging, exon1htt(103Q)mCFP cells, high-content imaging, primary screen (AID 483;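 active means visual image review flags a hit and inhibition of aggregation exceeds 20%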;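 further: compound exposure lasted 3 days before fixation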;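 on nuclei count: percent of the per-plate median nuclei count of sample wells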); settings: exon1htt(103Q)mCFP cell line, aggregate imaging, at 2 µM; inhibition of aggregation: stronger effect = higher value; nuclei count: measured here: cell count, toxicity
[3] = endothelial E-selectin expression blockers – imaging, HUVEC, immunofluorescence, MLSMR starter and 10KST1 sets, primary screen (AID 487;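 active means visually confirmed hit in the image check and inhibition above 20%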;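 on inhibition: signal is fraction of cell area covered by stained E-selectin grains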;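 on nuclei count: 100% = median nuclei count of all wells on the same plate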); settings: HUVEC TNFalpha-induced E-selectin immunofluorescence imaging, at 2 µM; inhibition: stronger effect = higher value; nuclei count: measured here: cell number, toxicity
[4] = Primary imaging screen for DUSP6 inhibitors that restore phospho-Erk in transfected HeLa cells, chemical complementation (AID 609;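 active means compounds giving at least 50% inhibition in the cell-based MKP-3 phosphatase rescue imaging test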;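 on inhibition: phospho-Erk level distribution per well compared with pooled transfected vehicle control wells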); settings: HeLa MKP-3 transfected, phospho-Erk imaging KS statistic, at 10 µM
[5] = target: Dual specificity protein phosphatase 6 (Homo sapiens) (UniProt Q16828); assay: as above; settings: HeLa MKP-3 transfected, phospho-Erk imaging KS statistic, at 10 µM, stronger effect = higher value
Sequence of Dual specificity protein phosphatase 6 (Homo sapiens) (Q16828 whole entry, looked up): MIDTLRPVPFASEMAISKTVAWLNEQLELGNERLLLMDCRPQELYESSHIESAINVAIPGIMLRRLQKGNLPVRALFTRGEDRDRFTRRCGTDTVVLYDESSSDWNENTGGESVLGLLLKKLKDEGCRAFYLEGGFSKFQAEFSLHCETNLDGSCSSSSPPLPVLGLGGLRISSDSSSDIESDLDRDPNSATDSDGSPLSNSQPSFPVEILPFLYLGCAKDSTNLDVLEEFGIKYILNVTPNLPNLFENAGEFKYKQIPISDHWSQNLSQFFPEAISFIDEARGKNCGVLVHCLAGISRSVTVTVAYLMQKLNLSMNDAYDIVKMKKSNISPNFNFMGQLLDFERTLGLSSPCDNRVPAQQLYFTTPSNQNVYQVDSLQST

[6] = target: Voltage-gated potassium channel subunit beta-2 (Rattus norvegicus) (UniProt P62483); assay: inhibitors of rat Kvbeta2 reductase activity – biochemical, NADPH fluorescence, primary screen (AID 622;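 active means fluorescence slope higher than the sample average by over 3 SD, cut at about -0.22 in these data, passing the limit was not always enough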;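 further: slope of raw intensity against log time taken from 70 to 1610 s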); settings: recombinant KvBeta, 4-cyanobenzaldehyde reduction, at 10 µM, stronger effect = higher value
Sequence of Voltage-gated potassium channel subunit beta-2 (Rattus norvegicus) (P62483 whole entry, looked up): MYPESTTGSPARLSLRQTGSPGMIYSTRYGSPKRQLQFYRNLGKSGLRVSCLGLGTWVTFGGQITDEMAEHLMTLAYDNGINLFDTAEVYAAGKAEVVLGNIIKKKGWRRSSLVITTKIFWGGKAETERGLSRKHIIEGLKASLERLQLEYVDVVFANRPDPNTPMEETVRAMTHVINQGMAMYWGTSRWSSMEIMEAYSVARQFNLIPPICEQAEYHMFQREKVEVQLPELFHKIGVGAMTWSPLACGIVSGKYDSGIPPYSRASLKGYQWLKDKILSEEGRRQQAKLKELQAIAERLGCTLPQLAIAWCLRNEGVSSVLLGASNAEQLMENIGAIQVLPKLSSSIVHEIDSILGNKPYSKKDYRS

[7] = target: Voltage-gated potassium channel subunit beta-2 (Rattus norvegicus) (UniProt P62483); assay: enhancers of rat Kvbeta2 NADPH turnover – biochemical, NADPH fluorescence, primary screen (AID 623;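 active means NADPH fluorescence slope more negative than the mean of all samples by about 3 SD, 99.7% confidence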;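 further: fluorescence intensity change per second fitted from 20 to 320 s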); settings: Recombinant KvBeta, NADPH fluorescence decrease slope, 10 min; at 10 µM; stronger effect = lower value
[8] = target: Alpha-2C adrenergic receptor (Homo sapiens) (UniProt P18825); assay: compounds altering alpha2C-coupled GIRK flux – cell-based, HEK293 alpha2C/GIRK1/2, thallium flux, primary screen (AID 624;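 active means fluorescence slope after compound addition differing from the mean of all screened samples at 99.7% confidence, in either direction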;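 further: slope of fluorescence ratio to pre-addition baseline per second over 15 to 24 s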); settings: thallium flux BTC fluorescence, at 10 µM, actives lie on both sides
Sequence of Alpha-2C adrenergic receptor (Homo sapiens) (P18825 whole entry, looked up): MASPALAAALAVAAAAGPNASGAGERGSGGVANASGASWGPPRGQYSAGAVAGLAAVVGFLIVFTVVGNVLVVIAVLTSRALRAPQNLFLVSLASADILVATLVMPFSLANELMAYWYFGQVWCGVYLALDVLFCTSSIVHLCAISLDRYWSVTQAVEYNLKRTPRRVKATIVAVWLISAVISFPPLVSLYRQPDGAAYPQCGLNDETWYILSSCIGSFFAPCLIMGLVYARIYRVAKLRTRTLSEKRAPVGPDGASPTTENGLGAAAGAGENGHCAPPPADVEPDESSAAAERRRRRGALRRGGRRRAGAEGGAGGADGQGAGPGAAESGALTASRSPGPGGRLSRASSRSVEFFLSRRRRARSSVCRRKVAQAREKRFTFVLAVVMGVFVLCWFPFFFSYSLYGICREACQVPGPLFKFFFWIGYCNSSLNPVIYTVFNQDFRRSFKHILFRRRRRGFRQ

[9] = loss of swimming-algae plug formation – whole organism, Chlamydomonas reinhardtii, WT vs cilia-less mutant, absorbance, 96-well, primary screen (AID 463189); settings: Chlamydomonas reinhardtii gravitaxis, OD600 absorbance, 2 days; at 10 µM; stronger effect = higher value;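 further: 0% = wild type cc124 cells in DMSO and 100% = ciliumless bld1 mutant cells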
[10] = blockers of RIG-like receptor reporter activation – cell-based, Sendai virus stimulus, luciferase, 10K MLSCN set, TLR/RLR signaling modifier project, primary screen (AID 602276;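 active means inhibition at or above 50% at 10 µM; inactive means inhibition below 50%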;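 further: firefly luciferase from ISG56 promoter only with Renilla not read in this screen; 0% = Sendai virus plus DMSO and 100% = medium plus DMSO without virus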); settings: HEK293 RL24 IRF3 luciferase reporter, at 10 µM, stronger effect = higher value
[11] = TLR3 IRF3 reporter activation blockers – cell-based, poly I:C stimulus, luciferase, 10K MLSCN set, primary screen (AID 602277;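 active means inhibition of the reporter signal at or above 50%; inactive means inhibition below 50%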); settings: HEK293-TLR3 RL24 IRF3 luciferase reporter, at 10 µM, stronger effect = higher value
[12] = inhibitors of larval lipid processing in zebrafish, primary screen, whole organism, PED6 fluorescence, gall bladder and intestine (AID 686;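 active means a full or partial loss of lipid-probe fluorescence in the fish gall bladder, intestine or both, judged by eye; inactive means no fluorescence loss, or compound toxic to the fish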;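 further: larvae 5 to 7 days old with five fish per well; signal comes from phospholipase A2 cleavage of quenched PED6 carried via bile; overnight exposure to compound and PED6 before scoring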); settings: Zebrafish larvae PED6 lipid processing, fluorescence scoring
[13] = measured here: cell density z-score
[14] = measured here: nuclear c-Myc green intensity z-score
[15] = measured here: nuclear pErk red intensity z-score, stronger effect = higher value

Structure (SMILES): c1ccc2c3c([nH]c2c1)CNCC3
- cell count [1]: 485
- inhibition [1]: -1.2% (inactive)
- inhibition of aggregation [2]: 3.2% (inactive)
- nuclei count [2]: 92.7%
- inhibition [3]: -84.5% (inactive)
- nuclei count [3]: 114%
- z-score [4, 13]: 0.136
- z-score [4, 14]: -0.573
- z-score [4, 15]: -0.521
- inhibition [5]: 23.4% (inactive)
- fluorescence slope [6]: -0.459 (inactive)
- NADPH fluorescence slope [7]: -6.4e-05 (inactive)
- slope [8]: 0.00455 (inactive)
- inhibition [9]: 24.5% (inactive)
- inhibition [10]: 4.35% (inactive)
- inhibition [11]: 51.6% (active)

Structure (SMILES): C=C1CC[C@@]2(O)[C@H]3Cc4ccc(O)c5c4[C@@]2(CCN3CC2CC2)[C@H]1O5
- cell count [1]: 527
- inhibition [1]: 0.1% (inactive)
- inhibition of aggregation [2]: -9.9% (inactive)
- nuclei count [2]: 99.2%
- inhibition [3]: -20.4% (inactive)
- nuclei count [3]: 109%
- z-score [4, 13]: 0.737
- z-score [4, 14]: 1.29
- z-score [4, 15]: -0.809
- inhibition [5]: 14.6% (inactive)
- fluorescence slope [6]: -0.469 (inactive)
- NADPH fluorescence slope [7]: -4e-05 (inactive)
- slope [8]: 0.00496 (inactive)
- outcome [12]: inactive
- inhibition [9]: -15.6% (inactive)
- inhibition [10]: -6.04% (inactive)
- inhibition [11]: 25% (inactive)

Structure (SMILES): O=c1c2ccccc2[se]n1-c1ccccc1
- cell count [1]: 504
- inhibition [1]: -10.8% (inactive)
- inhibition of aggregation [2]: 7.2% (inactive)
- nuclei count [2]: 84.9%
- inhibition [3]: -42.3% (inactive)
- nuclei count [3]: 117%
- z-score [4, 13]: 1
- z-score [4, 14]: 0.0235
- z-score [4, 15]: -0.954
- inhibition [5]: 7.39% (inactive)
- fluorescence slope [6]: -0.437 (inactive)
- NADPH fluorescence slope [7]: -0.000217 (active)
- slope [8]: 0.00458 (inactive)
- outcome [12]: inactive
- inhibition [9]: 6.32% (inactive) and 27.8% (inactive)
- inhibition [10]: 0.283% (inactive)
- inhibition [11]: 12.7% (inactive)

Structure (SMILES): COc1ccc(OC)c(C(O)C(C)N)c1 (centres undefined)
- cell count [1]: 507
- inhibition [1]: -7.1% (inactive)
- inhibition of aggregation [2]: 7% (inactive)
- nuclei count [2]: 57.3%
- inhibition [3]: -75.2% (inactive)
- nuclei count [3]: 108%
- z-score [4, 13]: -0.1
- z-score [4, 14]: 0.202
- z-score [4, 15]: 1.18
- inhibition [5]: 11.3% (inactive)
- fluorescence slope [6]: -0.51 (inactive)
- NADPH fluorescence slope [7]: -2.7e-05 (inactive)
- slope [8]: 0.0053 (inactive)
- outcome [12]: inactive
- inhibition [9]: 8.38% (inactive) and -0.435% (inactive)
- inhibition [10]: 4.62% (inactive)
- inhibition [11]: 34.8% (inactive)

Structure (SMILES): NCC1(CC(=O)O)CCCCC1
- cell count [1]: 645
- inhibition [1]: -5.2% (inactive)
- inhibition of aggregation [2]: -6.5% (inactive)
- nuclei count [2]: 100%
- inhibition [3]: -78.6% (inactive)
- nuclei count [3]: 116%
- z-score [4, 13]: -0.493
- z-score [4, 14]: 0.124
- z-score [4, 15]: -0.808
- inhibition [5]: 1.38% (inactive)
- fluorescence slope [6]: -0.493 (inactive)
- NADPH fluorescence slope [7]: -3.2e-05 (inactive)
- slope [8]: 0.00518 (inactive)
- outcome [12]: inactive
- inhibition [9]: 4.56% (inactive) and -5.83% (inactive)
- inhibition [10]: -3.61% (inactive)
- inhibition [11]: 3.7% (inactive)

Structure (SMILES): C[N+]1(C)[C@@H]2CC(OC(=O)[C@H](CO)c3ccccc3)C[C@H]1[C@@H]1O[C@@H]12 (some centres undefined)
- cell count [1]: 542
- inhibition [1]: -16.3% (inactive)
- inhibition of aggregation [2]: 19% (inactive)
- nuclei count [2]: 107%
- inhibition [3]: -56.7% (inactive)
- nuclei count [3]: 129%
- z-score [4, 13]: -0.698
- z-score [4, 14]: -0.0087
- z-score [4, 15]: -0.0821
- inhibition [5]: -0.493% (inactive)
- fluorescence slope [6]: -0.433 (inactive)
- NADPH fluorescence slope [7]: 2.1e-05 (inactive)
- slope [8]: 0.0054 (inactive)
- outcome [12]: inactive
- inhibition [9]: 9.4% (inactive)
- inhibition [10]: -2.08% (inactive)
- inhibition [11]: 22.3% (inactive)

Structure (SMILES): COC1=CC(=O)OC(/C=C/c2ccccc2)C1 (centres undefined)
- cell count [1]: 562
- inhibition [1]: 0.9% (inactive)
- inhibition of aggregation [2]: 17.4% (inactive)
- nuclei count [2]: 92%
- inhibition [3]: 1.6% (inactive)
- nuclei count [3]: 112%
- z-score [4, 13]: 1.47
- z-score [4, 14]: -1.75
- z-score [4, 15]: -1.36
- inhibition [5]: 25.7% (inactive)
- fluorescence slope [6]: -0.448 (inactive)
- NADPH fluorescence slope [7]: -5.6e-05 (inactive)
- slope [8]: 0.00584 (inactive)
- outcome [12]: inactive
- inhibition [9]: -16.3% (inactive)
- inhibition [10]: 0.4% (inactive)
- inhibition [11]: -0.629% (inactive)

Structure (SMILES): CNCCc1c[nH]c2ccccc12
- cell count [1]: 615
- inhibition [1]: -10.3% (inactive)
- inhibition of aggregation [2]: 3.8% (inactive)
- nuclei count [2]: 103%
- inhibition [3]: -70.6% (inactive)
- nuclei count [3]: 127%
- z-score [4, 13]: -0.539
- z-score [4, 14]: -0.571
- z-score [4, 15]: -0.457
- inhibition [5]: -6.41% (inactive)
- fluorescence slope [6]: -0.506 (inactive)
- NADPH fluorescence slope [7]: 2.2e-05 (inactive)
- slope [8]: 0.00539 (inactive)
- outcome [12]: inactive
- inhibition [9]: 1.04% (inactive)
- inhibition [10]: 25.5% (inactive)
- inhibition [11]: 49.1% (inactive)

Structure (SMILES): CC(CCc1ccccc1)NC(C)C(O)c1ccc(O)cc1 (centres undefined)
- cell count [1]: 697
- inhibition [1]: 2% (inactive)
- inhibition of aggregation [2]: 19.5% (inactive)
- nuclei count [2]: 96.6%
- inhibition [3]: -54.5% (inactive)
- nuclei count [3]: 119%
- z-score [4, 13]: -0.115
- z-score [4, 14]: -1.79
- z-score [4, 15]: -1.46
- inhibition [5]: 10.2% (inactive)
- fluorescence slope [6]: -0.468 (inactive)
- NADPH fluorescence slope [7]: 4.8e-05 (inactive)
- slope [8]: 0.00919 (inactive)
- outcome [12]: inactive
- inhibition [9]: 8.38% (inactive) and -4.76% (inactive)
- inhibition [10]: -11.1% (inactive)
- inhibition [11]: 12% (inactive)

Structure (SMILES): C[C@H]1OC[C@@H](C[N+](C)(C)C)O1
- cell count [1]: 534
- inhibition [1]: -2.2% (inactive)
- inhibition of aggregation [2]: 21% (inactive)
- nuclei count [2]: 93.2%
- inhibition [3]: -83.7% (inactive)
- nuclei count [3]: 112%
- z-score [4, 13]: 0.485
- z-score [4, 14]: 0.998
- z-score [4, 15]: -0.857
- inhibition [5]: 16.8% (inactive)
- fluorescence slope [6]: -0.458 (inactive)
- NADPH fluorescence slope [7]: -5.9e-05 (inactive)
- slope [8]: 0.0176 (active)
- outcome [12]: inactive
- inhibition [9]: -2.33% (inactive) and 9.97% (inactive)
- inhibition [10]: 1.89% (inactive)
- inhibition [11]: 50.9% (active)

From PubChem BioAssay
